27 compounds from PubChem BioAssay can be followed below.

Activity calls are given as the source filed them. No rule for the calls is given here.

This assay deals with Aerobactin synthetase IucA (Klebsiella pneumoniae hvKP1). As to the kind of experiment: Biochemical IucA enzyme inhibition primary screen of the Spectrum library (AID 1346200).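 Also: 100% = wells without compound and 0% = wells lacking enzyme.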 Conditions: malachite green pyrophosphate, A620, at 8 µM, active compounds read low.
`CN(C)c1ccc2nc3ccc(=[N+](C)C)cc-3sc2c1`: the activity remaining was 104% (inactive).
The figure for `CC[C@H]1OC(=O)[C@H](C)[C@@H](O[C@H]2C[C@@](C)(OC)[C@@H](O)[C@H](C)O2)[C@H](C)[C@@H](O[C@@H]2O[C@H](C)C[C@H](N(C)C)[C@H]2O)[C@](C)(O)C[C@@H](C)CN(C)[C@H](C)[C@@H](O)[C@]1(C)O` is 104% (inactive).
On to `CC(=O)OC1CCC2(C)C(=CC=C3C2CCC2(C)C3CCC2C(C)/C=C/C(C)C(C)C)C1(C)C` (configuration not stated), for which the activity remaining is 125% (inactive).
On to `C=C(C)C1(O)OC(=O)C=C1OC` (configuration not stated), for which the activity remaining is 124% (inactive).
The figure for `CC1(C)OCC(C2OC(=O)C(O)=C2O)O1` (configuration not stated) is 87.7% (inactive); for `C/C1=C/CC(C)(C)/C=C/C/C(C)=C/CC1` it is 122% (inactive); for `COC(=O)C[C@H]1C(C)(C)C(=O)[C@@H]2CC3=C(CC[C@]4(C)C3=CC(=O)O[C@H]4c3ccoc3)C1(C)C2=O` it is 121% (inactive).
The figure for `NC(=O)c1ccc[n+]([C@@H]2O[C@H](COP(=O)([O-])OP(=O)(O)OC[C@H]3O[C@@H](n4cnc5c(N)ncnc54)[C@H](O)[C@@H]3O)[C@@H](O)[C@H]2O)c1` is 108% (inactive).
Take `COc1c2ccoc2nc2c(OC)c(OCC(O)C(C)(C)O)ccc12` (configuration not stated): the activity remaining is 98% (inactive).
For `CC1(C)S[C@@H]2[C@H](NC(=O)[C@H](N)c3ccccc3)C(=O)N2[C@H]1C(=O)O`, the activity remaining was 101% (inactive).
Take `COc1c(N2CCNC(C)C2)c(F)cc2c(=O)c(C(=O)O)cn(C3CC3)c12` (configuration not stated): the activity remaining is 123% (inactive).
The figure for `CC(C)CCCC(C)[C@H]1CCC2C3CC=C4CC(=O)CC[C@]4(C)C3CC[C@@]21C` (some centres not stated) is 113% (inactive); for `NC[C@H]1O[C@H](O[C@H]2[C@H](O)[C@@H](O[C@H]3O[C@H](CO)[C@@H](O)[C@H](N)[C@H]3O)[C@H](N)C[C@@H]2N)[C@H](N)[C@@H](O)[C@@H]1O` it is 108% (inactive).
On to `Cc1onc(-c2ccccc2)c1C(=O)NC1C(=O)N2[C@@H]1SC(C)(C)[C@@H]2C(=O)O` (some centres not stated), for which the activity remaining is 106% (inactive).
As for `CCC(=O)OC1[C@@H]2CC3=C4CC(=O)O[C@@H](c5ccoc5)[C@]4(C)CCC3C(C)(C2=O)[C@@H](CC(=O)OC)C1(C)C` (some centres not stated), the activity remaining was 121% (inactive).
Next, `Cc1cc(=O)c2c(O)cc(O)c(C)c2o1`: 99.3% (inactive); `COC(=O)CCC(C)C1CCC2C3CC[C@@H]4C[C@H](O)CC[C@]4(C)C3C[C@H](O)[C@]12C` (some centres not stated): 120% (inactive).
With `C=CC[C@@H]1/C=C(\C)C[C@H](C)C[C@H](OC)[C@H]2O[C@@](O)(C(=O)C(=O)N3CCCC[C@H]3C(=O)O[C@H](/C(C)=C/[C@@H]3CC[C@@H](O)[C@H](OC)C3)[C@H](C)[C@@H](O)CC1=O)[C@H](C)C[C@@H]2OC`, the activity remaining is 105% (inactive).
Next, `COc1cc2c(cc1OC)C(=O)OC2`: 110% (inactive); `O=C(/C=C/c1ccc(O)cc1)c1ccccc1O`: 109% (inactive); `C=NC(C(=O)NC1C(=O)N2C1SC(C)(C)C2C(=O)O)c1ccccc1` (configuration not stated): 110% (inactive).
The figure for `COc1ccc([C@@H]2CC(=O)c3c(O)cc(O)cc3O2)cc1O` is 115% (inactive).
For `CCS(=O)(=O)CCn1c([N+](=O)[O-])cnc1C`, the activity remaining was 124% (inactive).
Next, `CC(C1OC(C)(C)C(O)C1O)[C@@H]1CC[C@]2(C)C3=CCC4C(C)(C)C(=O)CC[C@]4(C)C3CC[C@@]12C` (some centres not stated): 111% (inactive); `CN1C2CC3C[C@H]1C(O3)C2O` (some centres not stated): 108% (inactive); `N[C@H](C(=O)O)[C@@H]1CC(Cl)=NO1`: 112% (inactive).
The figure for `CC(C)=CCc1c2c(c3occ(-c4ccc(O)c(O)c4)c(=O)c3c1O)C=CC(C)(C)O2` is 120% (inactive).
